# This is a sample that favours compounds with a hit; in the whole collection about 2.4% have one here.
# Prx2 Sm inh = blocks S. mansoni peroxiredoxin 2 enzymatic activity. S. mansoni Prx2 activity coupled to TGR/GSH (TGR is thioredoxin glutathione reductase), NADPH fluorescence loss, qHTS. Potency, µM. actives 0.07% (n = 65,000). AID 448
#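 Prx2 activity was followed as the loss of NADPH fluorescence (ex 365/em 450 nm), read every 30 sec for 8 min after H2O2 start. The enzyme mix (50 nM Prx2, 25 nM TGR, GSH, NADPH; pH 7.4 phosphate buffer) was incubated with compound for 15 min at room temperature first.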
# AmpC inh det = AmpC beta-lactamase inhibition, detergent assay; P00811; purified AmpC, nitrocefin hydrolysis with detergent; Potency, µM (doses to about 28.7 µM); actives 0.09% (n = 71,000); AID 584; active means well fitted curve in the direction sought with a large enough effect; inconclusive means small, poorly fitted or top-dose-only effect
# Target sequence (P00811 whole entry, looked up): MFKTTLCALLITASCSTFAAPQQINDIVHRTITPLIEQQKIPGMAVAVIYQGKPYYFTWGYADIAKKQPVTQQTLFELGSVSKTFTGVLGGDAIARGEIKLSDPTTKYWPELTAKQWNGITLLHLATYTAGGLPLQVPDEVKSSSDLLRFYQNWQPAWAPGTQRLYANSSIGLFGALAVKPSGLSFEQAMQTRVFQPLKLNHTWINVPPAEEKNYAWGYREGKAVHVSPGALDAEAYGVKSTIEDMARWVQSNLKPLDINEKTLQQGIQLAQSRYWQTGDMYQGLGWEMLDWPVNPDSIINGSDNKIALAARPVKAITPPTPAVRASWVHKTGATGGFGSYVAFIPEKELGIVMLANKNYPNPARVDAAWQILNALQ
#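 E. coli AmpC (5.3 nM) in 20 mM phosphate pH 7.0 with 0.01% Triton X-100, preincubated 15 min RT with compound; nitrocefin (2 uL of 800 uM stock) hydrolysis followed by 480 nm absorbance every 20 s over 4 min.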
# AmpC nodet inh = AmpC beta-lactamase inhibition, detergent-free assay. P00811. AmpC nitrocefin hydrolysis, absorbance 480 nm, no detergent. Potency, µM (titrated, usually from 28.7 µM). actives 1.8% (n = 71,000). AID 585
#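 AmpC in 20 mM phosphate buffer pH 7.0 was preincubated 15 min at room temperature with compounds. Nitrocefin (800 uM stock) was then added and hydrolysis followed at 480 nm every 20 s for 4 min.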
# LT uptake inh = blocks cellular internalization of anthrax lethal toxin. Cells, anthrax lethal toxin internalization, FRET ratio (460/530). Potency, µM (highest dose often 40 µM), actives largely listed as inhibitors. actives 0.67% (n = 70,000). AID 912; further: nearly all actives have a fitted effect of over 50% in size
# Hits are given with their value; . = inactive; ? = inconclusive; / = not tested or not shown; ! = not active in a repeat; [ ] = another dose, or the depositor's remark. Unless noted, the call rests on the fitted dose curve.
SMILES,Prx2 Sm inh,AmpC inh det,AmpC nodet inh,LT uptake inh
COc1ccc(-c2nc(CS(=O)CC(=O)NCC3CCCO3)c(C)o2)cc1 (stereo not drawn),.,.,4µM[single pt active],.
FC(F)Oc1ccc(-c2csc(Cc3nnc4n3CCCCC4)n2)cc1,.,.,.,.
CC(C)Cc1cc(C(=O)Nc2cc(Cl)ccc2Cl)no1,.,.,4µM[single pt active],.
COc1ccc(Nc2ncnc3c2cnn3-c2ccccc2)cc1OC,.,.,.,?
O=c1cc(-c2ccccc2)oc2cc(O)cc(O)c12,.,.,.,.[3.58 µM]
O=C(Cn1c(=O)oc2cc(S(=O)(=O)N3CCCC3)ccc21)NCc1ccccn1,.,.,4µM[single pt active],.
CN(C)C(=O)Cn1nc(-c2ccccc2)c2ccccc2c1=O,.,.,.,.
CCc1ccc2oc(-c3cccc(NC(=O)c4cccnc4)c3)nc2c1,.,.,.,?
CCOC(=O)N1CCN(c2c(-c3ccc(C)c(C)c3)c(=O)c2=O)CC1,.,.,.,.
Cc1ccc2cccc(OC(=O)N3CCCC3)c2n1,.,.,.,.
COC(=O)C(O)(c1ccc(N(C)S(=O)(=O)c2ccccc2)cc1)C(F)(F)F (stereo not drawn),.,.,.,.
Cc1ccccc1NC(=O)CN1C(=O)COc2ccc(Cl)cc21,.,.,.,10µM
O=C(NCC1CCCO1)C1CCN(S(=O)(=O)N2CCCC2)CC1 (stereo not drawn),.,.,.,.
CC(C)Cc1cc(C(=O)Nc2ccc3c(c2)OCO3)no1,.,.,4µM[single pt active],?
COCCN1Cc2cccc(C(=O)N3CCN(c4cc(C)ccc4C)CC3)c2C1=O,.,.,.,.
CCOC(=O)N1CCC(NC(=O)CN2C(=O)CCSc3ccccc32)CC1,.,.,4µM[single pt active],.
O=C(NCCN1CCN(c2ccccc2)CC1)C1CCCN(S(=O)(=O)c2cnc[nH]2)C1 (stereo not drawn),.,.,2.5µM[single pt active],.
Cc1cc(C)cc(OCC(=O)Nc2cccc(-c3nnc(-c4ccco4)o3)c2)c1,.,.,.,.
O=c1c2ccccc2sn1-c1cc(S(=O)(=O)N2CCOCC2)ccc1N1CCOCC1,.,.,.,0.16µM
CCN(CCNC(=O)CC1Oc2ccccc2NC1=O)c1ccccc1 (stereo not drawn),.,.,4µM[single pt active],.
Cc1nn(-c2ccccc2)c2nc(N)c(C#N)c(-c3ccc(F)cc3)c12,/,.,.,5µM
COc1cccc(C(=O)Nc2ccc(S(=O)(=O)Nc3onc(C)c3C)cc2)c1,/,.,.,.
CCN(CC)CCCN1C(=O)C(O)=C(C(C)=O)C1c1ccc(OC)cc1OC (stereo not drawn),.,.,4µM[single pt active],.
CN(CCC#N)C(=O)Cn1nc(Cc2ccncc2)c2ccccc2c1=O,.,.,4µM[single pt active],.
O=C(NCc1cccnc1)c1cnn2ccccc12,.,.,4µM,.
SMILES,Prx2 Sm inh,AmpC inh det,AmpC nodet inh,LT uptake inh
COc1ccc(C2C(C(C)=O)=C(O)C(=O)N2CCO)c(OC)c1 (stereo not drawn),.,.,.,.
N#Cc1cccc(-c2nccc(NCc3ccccc3)n2)c1,.,.,.,.
CCCCCS(=O)(=O)CCCCCCCCCCn1c(-c2ccc(O)cc2)c(C)c2cc(O)ccc21,/,/,/,5µM
CC(=O)c1ccc(OCC(O)CN2CCN(CCO)CC2)cc1 (stereo not drawn),.,.,4µM[single pt active],.
CN(C)CCn1nnnc1SCC1=C(C(=O)O)N2C(=O)[C@@H](NC(=O)Cc3csc(N)n3)[C@@H]2SC1,.,.,.,.[3.58 µM]
CCOC(=O)c1c(N)nn(C(C)=O)c1-c1ccccc1,.,.,.,.
C=CCn1c2ccccc2c2nnc(SCCCn3c(=O)[nH]c4ccccc43)nc21,/,.,.,6.3µM
O=C(Cn1c(C(=O)N2CCc3ccccc3C2)cc2sccc21)c1ccccc1,.,.,15.8µM[single pt active],?
CCOC(=O)c1cnc2c(C)c(Cl)ccc2c1N1CCOCC1,.,.,4µM[single pt active],.
Cc1ccc(OCC(O)CN2CCN(Cc3ccc4c(c3)OCO4)CC2)c(C)c1 (stereo not drawn),.,.,.,?
O=C1CCc2cc(S(=O)(=O)NC(C(=O)NCc3cccnc3)c3ccccc3)ccc2N1 (stereo not drawn),.,.,4µM[single pt active],.
Cc1cc(C)cc(N(CC(=O)N2CCN(Cc3ccccc3)CC2)S(=O)(=O)c2c(C)noc2C)c1,.,.,4µM[single pt active],.
O=S(=O)(c1ccc(S(=O)(=O)N2CCN3CCCC3C2)cc1)N1CCCC1 (stereo not drawn),.,.,.,.
Cc1cc(C)n(-c2ccc(C(=O)OCC(=O)c3ccc(Br)s3)cc2)n1,.,.,13µM[single pt active],.
COc1ccc(-c2noc(-c3cc(C)cc(C)c3)n2)cc1OC,.,.,1.26µM[single pt active],.
CC(C)(C)N=C1SCC(C)(/C=N/O)S1 (stereo not drawn),.,.,.,.
CCOC(=O)CC1=NS(=O)(=O)c2ccccc2N1,.,.,.,.
CCN(CC)CCCNC(=O)c1cc(-c2ccc(Cl)c(Cl)c2)on1,.,.,.,.
Cn1c(=O)c2cc(S(=O)(=O)NC(C(=O)Nc3cccnc3)c3ccccc3)ccc2n(C)c1=O (stereo not drawn),.,.,4µM[single pt active],.
NC(=O)c1ccsc1NC(=O)c1nc(-c2ccccc2)n(-c2ccccc2)n1,?,.,.,10µM
Cn1c(C(=O)NCCN2CCCCCC2)cc2c(=O)n(C)c3ccccc3c21,.,.,.,1.6µM
COc1cccc(-c2cc(C(=O)Nc3ccc(OC)c(OC)c3)no2)c1,.,.,.,.
CCCSCCCNC(=O)CC1Oc2ccccc2NC1=O (stereo not drawn),.,.,4µM[single pt active],.
CCCc1cc2c(n1Cc1cc(F)cc(F)c1)C(C)C1CN(C(=O)c3ccccc3)C(C)(C(=O)OC)C21 (stereo not drawn),.,.,.,.
Cn1c(C(=O)Nc2ccc3c(c2)OCO3)cc2c(=O)n(C)c3ccccc3c21,.,.,4µM[single pt active],?
SMILES,Prx2 Sm inh,AmpC inh det,AmpC nodet inh,LT uptake inh
Cc1ncsc1C(=O)Nc1nc2c(s1)CCCC2,.,.,.,.
O=C(NCc1cccs1)c1cc2c(s1)-c1ccccc1OC2,.,.,16µM,?
COc1ccc(C(N)=O)cc1NC(=O)CC(O)(C(F)(F)F)C(F)(F)F,.,.,.,.
CCOC(=O)Nc1ccc2c(c1)N(C(=O)OCCN(C)C)c1ccccc1CC2,.,.,4µM[single pt active],.
CCCc1c(-c2ccc(O)cc2)nn(-c2ccc(O)cc2)c1-c1ccc(O)cc1,.,.,7.9µM!,?
C=CCn1c2ccccc2c2nnc(SCN3C(=O)c4ccccc4C3=O)nc21,.,.,.,.
CCc1cc(=O)oc2cc(C)c3c(C)coc3c12,.,.,.,.
COCCNC(=O)CS(=O)Cc1nc(-c2ccc(OC)cc2)oc1C (stereo not drawn),.,.,3.2µM,.
C=CCn1c(COc2ccccc2)nnc1SCc1ccc(C#N)cc1,.,.,.,/
COc1cc(-c2nc(-c3ccc(Br)o3)no2)cc(OC)c1OC,.,.,3.98µM[single pt active],.
OC(CN1CCC(Cc2ccc(F)cc2)CC1)c1ccc(Cl)cc1 (stereo not drawn),/,/,/,.
CCC(C)N(CCNC(=O)CC1Oc2ccccc2NC1=O)C1CCCCC1 (stereo not drawn),.,.,4µM[single pt active],.

# High-throughput results as filed in PubChem.
